The nature of experiment [1]: qHTS assay for small molecule agonists of the p53 signaling pathway (AID 651631; calls by dose curve; further: nearly all actives have a fitted effect of over 15% in size; further: potency means the concentration at half of the fitted maximal effect). The essentials:
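Quantitative high-throughput format: 4,000 p53RE-bla HCT-116 cells/well, 5 h pre-incubation, 16 h compound exposure at 37 °C, 2 h room-temperature substrate step, fluorescence intensity measured.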

Experiment [2] in a line: qHTS assay for small molecules that induce genotoxicity in human embryonic kidney cells expressing luciferase-tagged ATAD5 (AID 651632). Further: nearly all actives have a fitted effect of over 15% in size. The essentials: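 ATAD5-luc HEK293T, 2,000 cells/well; cpd or DMSO pin-transferred; 16 hr, 37C/5% CO2; Amplite 30 min RT; luminescence.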
Experiment [3] is described as follows: qHTS assay for small molecule agonists of the p53 signaling pathway - cell viability (AID 651633; calls by dose curve;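 further: p53RE-bla HCT reporter cells with a stable beta-lactamase p53 reporter; series mostly up to about 83 µM; nearly all actives have a fitted effect of over 30% in size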). The essentials: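 p53RE-bla cells, seeded at 4,000 per well and rested 5 h at 37 C/5% CO2, received compounds in DMSO for 16 h at 37 C. CellTiter-Glo was then added, and luminescence was read after 30 min at room temperature to gauge cytotoxicity.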
Experiment [4] is described as follows: qHTS assay for small molecules that induce genotoxicity in human embryonic kidney cells expressing luciferase-tagged ATAD5 - cell viability (AID 651634; calls by dose curve; further: nearly all actives have a fitted effect of over 25% in size; further: potency means the concentration at half of the fitted maximal effect). The method in brief:
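Fluorescence from CellTiter-Fluor, reporting protease activity within live cells, served as the viability read-out. HEK293T cells carrying luciferase-tagged ATAD5 had been treated with compound for 15.5 hr at 37C.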

The nature of experiment [5]: qHTS assay for small molecule disruptors of the mitochondrial membrane potential - cell viability (AID 720634; calls by dose curve;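 further: human HepG2 liver cancer cells; series mostly up to about 83 µM; nearly all actives have a fitted effect of over 20% in size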). The essentials:
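Cells: HepG2, 2,000/well, attached overnight. Compound 1 hr, 37 C/5% CO2. +m-MPI dye, +CellTiter-Glo 30 min RT. Readout: luminescence (ATP).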

Experiment [6] in a line: qHTS assay for small molecule disruptors of the mitochondrial membrane potential (AID 720635). Further: potency means the concentration at half of the fitted maximal effect. The method in brief: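 HepG2 cells (2,000/well) attached overnight at 37C, then took compound for 1 hr at 37C, 5% CO2. Mito-MPS dye was added for 30 min; fluorescence was read at 490/535 nm (monomers) and 540/590 nm (aggregates).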
A short description of experiment [7]: qHTS assay to test for compound auto fluorescence at 590 nm (red) in HepG2 cells (AID 720674). The method in brief:
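Intrinsic compound fluorescence in the red window (Ex/Em 540/590 nm) is measured in attached HepG2 cells exposed for 1 hr, DMSO vehicle as baseline, benchmarked to Rose Bengal sodium.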

A short description of experiment [8]: qHTS assay to test for compound auto fluorescence at 535 nm (green) in HepG2 cells (AID 720675).
A short description of experiment [9]: qHTS assay to test for compound auto fluorescence at 590 nm (red) in HEK293 cells (AID 720679). The method in brief:
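Each well held 2,000 HEK293 cells in medium containing 10% dialyzed FBS. Following 4-5 hr attachment at 37C, 23 nL test compound or DMSO was added; plates sat overnight, and red fluorescence (540/590nm) was recorded.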

Experiment [10] can be described thus: qHTS assay to test for compound auto fluorescence at 535 nm (green) in HEK293 cells (AID 720680).
A short description of experiment [11]: qHTS assay to test for compound auto fluorescence at 460 nm (blue) in HEK293 cell free culture (AID 720681). The essentials: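 Test compounds were pinned into cell-free culture medium (DMEM with 10% FBS) and fluorescence was read directly at Ex/Em 405/460 nm. Signals were expressed as fluorescence equivalents of triamterene, with DMSO vehicle as control.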

Experiment [12] is described as follows: qHTS assay to test for compound auto fluorescence at 590 nm (red) in HEK293 cell free culture (AID 720683). The method in brief: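 Tox21 10K library compounds were pinned into cell-free DMEM with 10% FBS and fluorescence was read at excitation 540 nm. Activity is expressed as Rose Bengal sodium equivalency.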
The nature of experiment [13]: qHTS assay to test for compound auto fluorescence at 590 nm (red) in HepG2 cell free culture (AID 720684). The method in brief: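 Red fluorescence (540 nm excitation, 590 nm emission) was measured after compound transfer into cell-free MEM supplemented with 10% FBS. Values are equivalencies against Rose Bengal sodium.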
A short description of experiment [14]: qHTS assay to test for compound auto fluorescence at 460 nm (blue) in HepG2 cell free culture (AID 720685). The essentials:
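Compound (23 nL) or DMSO pinned into cell-free MEM with 10% FBS; blue fluorescence read at 405/460 nm excitation/emission, expressed as auto-fluorescence equivalency to triamterene.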

The nature of experiment [15]: qHTS assay to test for compound auto fluorescence at 535 nm (green) in HepG2 cell free culture (AID 720686).
Experiment [16] is described as follows: qHTS assay to test for compound auto fluorescence at 460 nm (blue) in HepG2 cells (AID 720687). The essentials:
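Cells (2,000/well in MEM with 10% FBS) attached overnight at 37 C, then were exposed to compound or DMSO for 1 hr at 37 C, 5% CO2. Fluorescence read at Ex/Em 405/460 nm, expressed as triamterene-equivalent signal.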

The target in experiment [17] is Glucocorticoid receptor (Homo sapiens) (UniProt P04150). The experiment in a line: qHTS assay to identify small molecule agonists of the glucocorticoid receptor (GR) signaling pathway (AID 720691; active means well fitted activation curve with a large enough effect in the signal ratio in the repeat runs, not every such curve was filed as active; the % refers to the signal ratio). The essentials:
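Fluorescence intensity from LiveBLAzer B/G FRET substrate (2 h, room temperature) reports beta-lactamase expression driven by the glucocorticoid response element in GR-bla HeLa cells after 18 h compound exposure at 37 C.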

For experiment [18] the target is unchanged. The experiment can be described thus: qHTS assay to identify small molecule antagonists of the glucocorticoid receptor (GR) signaling pathway (AID 720692; active means well fitted inhibition curve with a large enough effect in the signal ratio in the repeat runs, not every such curve was filed as active; the % refers to the signal ratio). The essentials:
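HeLa GR-bla cells; cmpd + dex 5 nM final, 18 h 37 C; LiveBLAzer B/G FRET substrate 2 h RT; fluorescence intensity read. Antagonist mode, qHTS.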

The nature of experiment [19]: qHTS assay to test for compound auto fluorescence at 460 nm (blue) in HEK293 cells (AID 720678). The essentials:
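Cells were seeded and left to adhere for 4-5 hr at 37C. Compounds were then pin-transferred. After an overnight incubation at 37C under 5% CO2, intrinsic fluorescence at 405/460 nm was measured and referenced to triamterene.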

A short description of experiment [20]: qHTS assay to test for compound auto fluorescence at 535 nm (green) in HEK293 cell free culture (AID 720682). The essentials: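 Measurement is a direct plate read of green fluorescence (485 nm in, 535 nm out) after compound addition to serum-supplemented DMEM lacking cells, with fluorescein used to express intensities.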

Molecules are shown by their SMILES. Values joined by “and” are separate entries in the source; they are usually repeats but may differ in a detail not shown here. Equal values may be shown once. Results filed as inconclusive are left out. Some compounds were tested as several samples or in several runs, with calls that do not always agree. Active and inactive are the calls of the source. Unless noted, the call rests on the fitted dose curve; in most records, active means well fitted curve in the direction sought with a large enough effect in the repeat runs; inconclusive means weak or mixed curves; inactive means no such curve, though single readings can be large; an effect the other way counts as inactive or inconclusive.
On the % scale 0 is the no-effect control and ±100 the full control effect.

Sequence of Glucocorticoid receptor (Homo sapiens) (P04150 whole entry, looked up): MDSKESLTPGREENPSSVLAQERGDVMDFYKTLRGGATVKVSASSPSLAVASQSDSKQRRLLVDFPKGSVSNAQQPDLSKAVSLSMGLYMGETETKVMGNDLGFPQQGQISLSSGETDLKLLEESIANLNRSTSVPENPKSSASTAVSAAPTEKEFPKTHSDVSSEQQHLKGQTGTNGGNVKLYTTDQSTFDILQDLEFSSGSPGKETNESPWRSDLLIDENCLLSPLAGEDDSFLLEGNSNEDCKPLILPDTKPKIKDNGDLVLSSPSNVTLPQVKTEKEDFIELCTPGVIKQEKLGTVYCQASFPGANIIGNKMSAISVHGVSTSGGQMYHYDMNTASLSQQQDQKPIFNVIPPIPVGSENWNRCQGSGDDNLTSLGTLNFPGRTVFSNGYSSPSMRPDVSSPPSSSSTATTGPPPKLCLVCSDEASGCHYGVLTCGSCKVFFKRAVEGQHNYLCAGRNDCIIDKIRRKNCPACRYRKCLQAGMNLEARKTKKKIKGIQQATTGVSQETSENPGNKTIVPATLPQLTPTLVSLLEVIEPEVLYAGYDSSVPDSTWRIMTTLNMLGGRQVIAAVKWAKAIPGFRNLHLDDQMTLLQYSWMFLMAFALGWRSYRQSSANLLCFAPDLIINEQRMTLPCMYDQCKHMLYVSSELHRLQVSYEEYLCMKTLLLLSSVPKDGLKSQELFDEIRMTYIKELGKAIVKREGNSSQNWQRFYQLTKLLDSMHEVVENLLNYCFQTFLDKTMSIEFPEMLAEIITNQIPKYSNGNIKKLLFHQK

For the molecule `CCOC(=O)/C=C(C)/C=C/C[C@@H](C)CCCC(C)C`, the Potency entry in experiment [1], in [2], in experiment [3], in experiment [4], in [5] and in [18] was “inactive” throughout. Moreover, the Potency entry in [6] was “inactive and 54.5 µM (active)”. Moreover, the molecule was called inactive in experiment [7], in experiment [8], in experiment [9], in experiment [10], in experiment [11] and in [12]. Further, the call in experiment [13], in experiment [14], in experiment [15], in [16] and in experiment [17] was inactive.
Turning to `OC(c1ccccc1)(c1ccccc1)C1CCNCC1`, the Potency result in experiment [1], in [2], in [3], in [4], in experiment [5] and in experiment [6] was “inactive” each time. Further, the fluorescence, relative to Rose Bengal in experiment [7] is 0.0965% [at 18.6 µM] (inactive). Moreover, the fluorescence, % of fluorescein control in experiment [8] was 0.0225% [at 18.6 µM] (inactive); in experiment [15], -0.0573% [at 18.6 µM] (inactive). The fluorescence, % of triamterene in [19] is -0.0368% [at 18.6 µM] (inactive). The fluorescence, % of fluorescent control in [9] is -0.0312% [at 18.6 µM] (inactive); in experiment [11], 0.0014% [at 18.6 µM] (inactive); in [12], 0.068% [at 18.6 µM] (inactive); in [14], -0.0381% [at 18.6 µM] (inactive); in experiment [16], 0.186% [at 18.6 µM] (inactive). In experiment [10], the fluorescence, % of fluorescein was 0.0137% [at 18.6 µM] (inactive). The fluorescence, % of Rose Bengal in experiment [13] is -0.191% [at 18.6 µM] (inactive). In addition, the result in [17] was inactive.
With `CC(CC(C#N)(c1ccccc1)c1ccccc1)N(C)C` (stereo not drawn), the Potency entry in experiment [1], in [2], in experiment [3], in experiment [4], in experiment [5] and in experiment [18] was “inactive” in each case. Also, the molecule was called inactive in experiment [7], in experiment [8], in [19], in [9], in experiment [10] and in experiment [11]. The molecule was classed as inactive in experiment [20], in experiment [12], in [13], in [14], in [15] and in experiment [16]. Further, the call in experiment [17] was inactive.
As to `COCC(=O)N(c1c(C)cccc1C)N1CCOC1=O`, the Potency entry in experiment [1], in [2], in [3], in [4], in experiment [5] and in experiment [6] was “inactive” each time. In addition, the call in experiment [7], in experiment [8], in [19], in [9], in experiment [10] and in experiment [11] was inactive. Besides, the call in experiment [20], in experiment [12], in experiment [13], in experiment [14], in experiment [15] and in [16] was inactive.
In the case of `Cc1nc(N)nc(N)n1`, the Potency result in experiment [1], in experiment [2], in [3], in experiment [4] and in [5] was “inactive” in each case. Further, the result in [7], in [8], in experiment [19], in experiment [9], in experiment [10] and in [11] was inactive. Also, the result in [20], in experiment [12], in experiment [13], in experiment [14], in [15] and in [16] was inactive. Moreover, the molecule was classed as inactive in experiment [17].
On to `O=C(Oc1ccc(Br)cc1)N1CCN2CCC1CC2`, for which the Potency entry in experiment [1], in [2], in experiment [3], in experiment [4], in [5] and in experiment [18] was “inactive” in each case. For the same molecule, the outcome in experiment [7], in [8], in experiment [19], in [9], in experiment [10] and in [11] was inactive. The outcome in experiment [20], in experiment [12], in experiment [13], in experiment [14], in experiment [16] and in experiment [17] was inactive.
On to `Nc1cc(Cl)ccc1O`, for which the Potency in experiment [1] was 26.4 µM (active); in experiment [4], 23.5 µM (active); in experiment [6] it was 9.37 µM (active). Moreover, the Potency entry in experiment [2], in experiment [3] and in experiment [5] was “inactive” each time. For the same molecule, the molecule was called inactive in experiment [7], in experiment [8], in [19], in experiment [9], in experiment [10] and in experiment [11]. For the same molecule, the molecule was called inactive in experiment [20], in experiment [12], in experiment [13], in experiment [14], in experiment [15] and in experiment [16]. In addition, the molecule was called inactive in experiment [17].
